# Records with an inconclusive call do not appear. Calls of active or inactive are those of the source. Rule for the calls, unless noted: active = hit-call score of the fitted dose curve at least 0.9, where 1 is the maximum; inconclusive = response in the unintended direction; inactive = score below 0.9. Where a SMILES comes first, the peptide text is derived from it. Bridges are numbered along the chain shown (N, C = ends). [ ]: non-standard residue; d: D form. Orn = NCCC[C@H](N)C(=O)O; Mpa = O=C(O)CCS
# How the values were obtained:
# [1] = TOX21_p53_BLA_p2_viability: Viability Assessment in the Tox21 HCT-116 p53 Agonism Beta-lactamase Assay, Phase 2 (AID 2283591);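 note: compound exposure lasted 16 h at 37 °C; actives lower the ATP signal meaning cytotoxicity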
# Procedure, shortened: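 HCT-116 p53-bla cells (4000/well) rested 5 h at 37C, then received compounds in DMSO (217-fold dilution) for 16 h at 37C, 5% CO2. After the CCF4 read, CellTiter-Glo was added; ATP luminescence was read after 30 min at room temperature.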
# [2] = molecular target: Cellular tumor antigen p53 (Homo sapiens) (UniProt P04637); assay: TOX21_p53_BLA_p2_ratio: Tox21 HCT-116 p53 Agonism Beta-lactamase Assay, Ratio, Phase 2 (AID 2283592)
# Chain of Cellular tumor antigen p53 (Homo sapiens) (P04637 whole entry, looked up): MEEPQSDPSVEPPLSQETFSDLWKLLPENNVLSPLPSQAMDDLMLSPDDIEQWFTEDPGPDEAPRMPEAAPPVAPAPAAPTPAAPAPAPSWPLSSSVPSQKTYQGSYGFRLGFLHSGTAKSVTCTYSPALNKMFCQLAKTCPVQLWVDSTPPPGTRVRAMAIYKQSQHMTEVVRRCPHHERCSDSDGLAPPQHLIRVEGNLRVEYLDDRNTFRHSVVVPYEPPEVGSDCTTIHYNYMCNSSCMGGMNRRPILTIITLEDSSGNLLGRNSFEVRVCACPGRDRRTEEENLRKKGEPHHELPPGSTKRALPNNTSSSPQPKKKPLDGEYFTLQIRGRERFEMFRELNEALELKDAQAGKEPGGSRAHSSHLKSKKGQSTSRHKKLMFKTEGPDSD
# Procedure, shortened: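 Ratio endpoint: beta-lactamase cleavage of CCF4-AM, blue (460 nm) over green (530 nm). HCT116 reporter line; 16 h treatment, 37C; substrate 2 h RT.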
# [3] = TOX21_p53_BLA_p3_viability: Viability Assessment in the Tox21 HCT-116 p53 Agonism Beta-lactamase Assay, Phase 3 (AID 2283593);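 note: cells exposed to compound for 16 h before reading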
# Procedure, shortened: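 HCT-116 cells (4000/well) rested 5 h at 37C, then got DMSO compounds by pin tool (217-fold dilution) for 16 h at 37C, 5% CO2. After the bla read, CellTiter-Glo was added and luminescence read at 30 min, room temperature.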
# [4] = TOX21_p53_BLA_p4_viability: Viability Assessment in the Tox21 HCT-116 p53 Agonism Beta-lactamase Assay, Phase 4 (AID 2283597);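 note: hits lower the luminescence signal meaning cytotoxicity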
# Procedure, shortened: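 Cytotoxicity was inferred from loss of CellTiter-Glo luminescence. HCT116 cells had been dosed with compounds after 5 h plating, incubated 16 h at 37C and 5% CO2, and exposed to the CCF4-AM substrate for 2 h.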
# [5] = molecular target: Cellular tumor antigen p53 (Homo sapiens) (UniProt P04637); assay: TOX21_p53_BLA_p5_ratio: Tox21 HCT-116 p53 Agonism Beta-lactamase Assay, Ratio, Phase 5 (AID 2283599)
# Procedure, shortened: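 HCT-116 cells carrying a p53-inducible beta-lactamase reporter were seeded at 4000 cells/well and dosed after 5 h with compound in DMSO (217-fold dilution). After 16 h at 37C, CCF4-AM substrate was added for 2 h, and the 460/530 nm emission ratio was scored as gain-of-signal versus DMSO.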
# [6] = TOX21_p53_BLA_p5_viability: Viability Assessment in the Tox21 HCT-116 p53 Agonism Beta-lactamase Assay, Phase 5 (AID 2283600)
# Procedure, shortened: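 Luciferase-coupled ATP quantitation of cells treated for 16 h (37C, 5% CO2) with test chemicals delivered in DMSO via a 217-fold dilution; 4000 cells/well; reagent incubated 30 min at room temperature before luminescence reading.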
# [7] = molecular target: Cellular tumor antigen p53 (Homo sapiens) (UniProt P04637); assay: TOX21_p53_BLA_p4_ratio: Tox21 HCT-116 p53 Agonism Beta-lactamase Assay, Ratio, Phase 4 (AID 2283601)
# Procedure, shortened: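 HCT116 cells carrying an inducible beta-lactamase reporter were plated at 4000 cells/well, rested 5 h, then exposed to compounds in DMSO (217-fold dilution) for 16 h at 37C. CCF4-AM substrate was loaded 2 h at room temperature; 460/530 nm emission ratio scored gain-of-signal versus DMSO.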
# THRB (gene 7068) = THRB (gene 7068) (UniProt P10828); assay: TOX21_TRB_COA_Antagonist_Followup_ratio: Tox21 Thyroid Hormone Receptor beta Antagonism through Coactivator Recruitment Follow-Up Assay, Ratio (AID 2283967)
# Chain of THRB (gene 7068) (P10828 whole entry, looked up, the tested form may be a part): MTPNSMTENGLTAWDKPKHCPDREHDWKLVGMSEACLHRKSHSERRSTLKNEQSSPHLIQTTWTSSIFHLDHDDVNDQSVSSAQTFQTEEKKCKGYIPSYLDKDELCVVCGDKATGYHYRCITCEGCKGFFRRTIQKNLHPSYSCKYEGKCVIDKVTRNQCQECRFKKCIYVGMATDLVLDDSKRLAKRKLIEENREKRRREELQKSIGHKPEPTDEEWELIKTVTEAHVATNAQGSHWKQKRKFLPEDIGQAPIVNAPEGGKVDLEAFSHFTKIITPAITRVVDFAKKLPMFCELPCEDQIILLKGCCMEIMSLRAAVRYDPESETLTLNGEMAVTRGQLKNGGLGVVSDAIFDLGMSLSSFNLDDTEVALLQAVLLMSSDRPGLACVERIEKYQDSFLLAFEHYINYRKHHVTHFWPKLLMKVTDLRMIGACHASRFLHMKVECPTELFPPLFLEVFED
# Procedure, shortened: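 Coactivator (SRC-2) recruitment to purified GST-TRβ ligand-binding domain is monitored by terbium-to-fluorescein energy transfer, emission ratio 520:495 nm. DMSO wells define 0% and T3 wells 100% activity.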
# [8] = TOX21_TR_RXR_BLA_Antagonist_Followup_viability: Viability Assessment in the Tox21 Thyroid Hormone Receptor beta Retinoid X Receptor alpha (RXRa) Antagonism Beta-lactamase (BLA) Follow-Up Assay (AID 2283979)
# Procedure, shortened: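 RXRa-UAS-bla HEK293T cells seeded 2,500/well in phenol red-free DMEM with 2% charcoal-stripped FBS, attached 5 h, then exposed to compounds at 11 concentrations in triplicate for 16 h at 37C/5% CO2. Viability read by CellTiter-Glo ATP luminescence; bidirectional fit versus DMSO.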
# [9] = ACEA_ER_AUC_viability: ACEA Biosciences xCELLigence Real-Time Cell Analysis on Estrogen Receptor Agonism for Viability (AID 2283782);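 note: hit means loss of impedance signal meaning reduced cell growth or viability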
# Procedure, shortened: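 Continuous-exposure impedance cell analysis uses T-47D cells in charcoal-stripped serum, eight 1:4 dilutions topping at 100 uM final, biological duplicate. Area under the growth curve at 80 h is fitted against DMSO baseline.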
# [10] = CCTE_Harrill_HTTr_Viability_MCF7: CCTE's 6-hour Cell Viability Assessment for the High-Throughput Transcriptomics (HTTr) Platform, in MCF-7 cells cultured in DMEM + 10% fetal bovine serum, Harrill Lab (AID 2284010; active = hit-call score of the fitted dose curve at least 0.9, where 1 is the maximum; inactive = score below 0.9)
# Procedure, shortened: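 Propidium iodide exclusion, imaged by high-content analysis, gauged viability after a six-hour exposure across eight concentrations. Cells were MCF-7 grown in DMEM with 10% fetal bovine serum; fits run in both directions against DMSO.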
# [11] = CCTE_Harrill_HTTr_Apoptosis_MCF7: CCTE's 6-hour Apoptosis Assessment for the High-Throughput Transcriptomics (HTTr) Platform, in MCF-7 cells cultured in DMEM + 10% fetal bovine serum, Harrill Lab (AID 2284011; active = hit-call score of the fitted dose curve at least 0.9, where 1 is the maximum; inactive = score below 0.9)
# Procedure, shortened: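 MCF-7 cells in DMEM + 10% fetal bovine serum were exposed to chemicals for 6 hours over an eight-point dilution series. Caspase-3/7 activation was imaged by high content imaging with CellEvent Caspase 3/7 Green; bidirectional fitting used DMSO as baseline.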
# [12] = CCTE_Harrill_HTTr_CellCount_MCF7: CCTE's Cell Proliferation Assessment for the High-Throughput Transcriptomics (HTTr) Platform, Harrill Lab (AID 2284012);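 note: cells exposed to compound for six hours; intended direction is loss of nuclei count meaning fewer cells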
# Procedure, shortened: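 Cell count from high-content imaging of Hoechst-labeled nuclei serves as viability/growth readout. Chemicals were applied to MCF-7 cells in eight concentrations for six hours, with fitting in both directions relative to DMSO.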
smiles,measurement,setting,value
O=C(O[C@H]1CN2CCC1CC2)N1CCc2ccccc2[C@@H]1c1ccccc1,outcome,[1],inactive
same,outcome,[2],inactive
same,outcome,[3],inactive
same,outcome,[4],inactive
same,outcome,[5],inactive
same,outcome,[6],inactive
same,outcome,[7],inactive
O=C(O)COc1ccc(C(=O)c2cccs2)c(Cl)c1Cl,outcome,[1],inactive
same,outcome,[2],inactive
same,outcome,[3],inactive
same,outcome,[4],inactive
same,outcome,[5],inactive
same,outcome,[6],inactive
same,outcome,[7],inactive
CC(=O)[C@H]1CC[C@H]2[C@@H]3C=CC4=CC(=O)CC[C@@]4(C)[C@@H]3CC[C@]12C,outcome,[1],inactive
same,outcome,[2],inactive
same,outcome,[3],inactive
same,outcome,[4],inactive
same,outcome,[5],inactive
same,outcome,[6],inactive
same,outcome,[7],inactive
same,outcome,THRB (gene 7068),inactive
same,outcome,[8],inactive
Clc1ccc2c(c1)CCc1cccnc1C2=C1CCNCC1,outcome,[1],inactive
same,outcome,[2],inactive
same,outcome,[3],inactive
same,outcome,[4],inactive
same,outcome,[5],inactive
same,outcome,[6],inactive
same,outcome,[7],inactive
CCCc1cc(C(N)=S)ccn1,outcome,[1],inactive
same,outcome,[2],inactive
same,outcome,[3],inactive
same,outcome,[4],inactive
same,outcome,[6],inactive
O=[N+]([O-])c1ccc(CCO)cc1,outcome,[1],inactive
same,outcome,[2],inactive
same,outcome,[3],inactive
same,outcome,[4],inactive
same,outcome,[5],inactive
same,outcome,[7],inactive
Oc1ccccc1C=NCc1ccccc1,outcome,[1],inactive
same,outcome,[2],inactive
same,outcome,[3],inactive
same,outcome,[4],inactive
same,outcome,[5],inactive
same,outcome,[6],inactive
same,outcome,[7],inactive
CCOc1ccc(C[C@H]2NC(=O)CCSSC[C@@H](C(=O)N3CCC[C@H]3C(=O)N[C@@H](CCCN)C(=O)NCC(N)=O)NC(=O)[C@H](CC(N)=O)NC(=O)[C@H]([C@@H](C)O)NC(=O)[C@H]([C@@H](C)CC)NC2=O)cc1 ([Mpa][dY](Et)ITNCP[Orn]G-NH2; disulfide 1-6),outcome,[1],inactive
same,outcome,[2],inactive
same,outcome,[3],inactive
same,outcome,[4],inactive
same,outcome,[6],inactive
same,outcome,[7],inactive
Cc1cc(-c2ccccc2)nnc1NCCN1CCOCC1,outcome,[1],inactive
same,outcome,[2],inactive
same,outcome,[3],inactive
same,outcome,[5],inactive
O=C(O)c1ccccc1S,outcome,[1],inactive
same,outcome,[2],inactive
same,outcome,[3],inactive
same,outcome,[5],inactive
Oc1ccc2c(c1)OCO2,outcome,[1],inactive
same,outcome,[2],inactive
same,outcome,[3],inactive
same,outcome,[4],inactive
same,outcome,[6],inactive
same,outcome,[7],inactive
COC(=O)C1CC(=O)C(C(=O)OC)CC1=O (stereo not given),outcome,[1],inactive
same,outcome,[2],inactive
same,outcome,[3],inactive
same,outcome,[4],inactive
same,outcome,[7],inactive
CCN(CC)Cc1cc(Nc2ccnc3cc(Cl)ccc23)ccc1O,outcome,[1],inactive
same,outcome,[2],inactive
same,outcome,[3],inactive
same,outcome,[4],inactive
same,outcome,[6],inactive
same,outcome,[7],inactive
CN(C(=O)CO)c1c(I)c(C(=O)NCC(O)CO)c(I)c(C(=O)NCC(O)CO)c1I (stereo not given),outcome,[1],inactive
same,outcome,[2],inactive
same,outcome,[3],inactive
same,outcome,[4],inactive
same,outcome,[6],inactive
same,outcome,[7],inactive
O=C(O)CCCc1c[nH]c2ccccc12,outcome,[1],inactive
same,outcome,[2],inactive
same,outcome,[3],inactive
same,outcome,[4],inactive
same,outcome,[6],inactive
same,outcome,[7],inactive
same,outcome,[9],inactive
same,outcome,[10],inactive
same,outcome,[11],inactive
O=C1OC2(c3ccc(O)cc3Oc3cc(O)ccc32)c2ccc(N=C=S)cc21,outcome,[1],inactive
same,outcome,[2],inactive
same,outcome,[3],inactive
same,outcome,[4],inactive
same,outcome,[6],inactive
same,outcome,[7],inactive
CC1Cc2ccccc2N1NC(=O)c1ccc(Cl)c(S(N)(=O)=O)c1 (stereo not given),outcome,[1],inactive
same,outcome,[2],inactive
same,outcome,[3],inactive
same,outcome,[4],inactive
same,outcome,[6],inactive
same,outcome,[7],inactive
same,outcome,[10],inactive
same,outcome,[11],inactive
same,outcome,[12],inactive
O=C(CCCN1CCC(C(=O)c2ccc(F)cc2)CC1)c1ccc(F)cc1,outcome,[1],inactive
same,outcome,[2],inactive
same,outcome,[3],inactive
same,outcome,[4],inactive
same,outcome,[6],inactive
same,outcome,[7],inactive
O=c1cc[nH]c(=O)[nH]1,outcome,[1],inactive
same,outcome,[2],inactive
same,outcome,[3],inactive
same,outcome,[4],inactive
same,outcome,[6],inactive
same,outcome,[7],inactive
O=P(O)(O)C(Sc1ccc(Cl)cc1)P(=O)(O)O,outcome,[1],inactive
same,outcome,[2],inactive
same,outcome,[3],inactive
same,outcome,[4],inactive
same,outcome,[6],inactive
NC(=O)COCCN1CCN(C(c2ccccc2)c2ccc(Cl)cc2)CC1 (stereo not given),outcome,[1],inactive
same,outcome,[2],inactive
same,outcome,[3],inactive
same,outcome,[4],inactive
same,outcome,[6],inactive
same,outcome,[7],inactive
CCOC(=O)[C@H](CCc1ccccc1)N[C@@H](C)C(=O)N(CC(=O)O)C1Cc2ccccc2C1,outcome,[1],inactive
same,outcome,[2],inactive
same,outcome,[3],inactive
same,AC50,[4],7.13 µM (active)
same,outcome,[6],inactive
same,outcome,[7],inactive
CCOC(C)(C)C,outcome,[1],inactive
same,outcome,[2],inactive
same,outcome,[3],inactive
same,outcome,[4],inactive
same,outcome,[6],inactive
same,outcome,[7],inactive
Cn1c(=O)c2[nH]c(Br)nc2n(C)c1=O,outcome,[1],inactive
same,outcome,[2],inactive
same,outcome,[3],inactive
same,outcome,[5],inactive
same,outcome,[6],inactive
same,outcome,[7],inactive
c1cnccn1,outcome,[1],inactive
same,outcome,[2],inactive
same,outcome,[3],inactive
same,outcome,[5],inactive
same,outcome,[6],inactive
CC(C)=CCC/C(C)=C/CC/C(C)=C/CC/C=C(\C)CC/C=C(\C)CCC=C(C)C,outcome,[1],inactive
same,outcome,[2],inactive
same,outcome,[3],inactive
same,outcome,[4],inactive
same,outcome,[6],inactive
same,outcome,[7],inactive
CNCC(O)c1ccc(OC(=O)C(C)(C)C)c(OC(=O)C(C)(C)C)c1 (stereo not given),outcome,[1],inactive
same,outcome,[2],inactive
same,outcome,[3],inactive
same,outcome,[4],inactive
same,outcome,[6],inactive
same,outcome,[7],inactive
Cc1nccn1CC1CCc2c(c3ccccc3n2C)C1=O (stereo not given),outcome,[1],inactive
same,outcome,[2],inactive
same,outcome,[3],inactive
same,outcome,[4],inactive
same,outcome,[6],inactive
same,outcome,[7],inactive
C=C(C)C(=O)OCCCCCCCCCCCCC,outcome,[1],inactive
same,outcome,[2],inactive
same,outcome,[3],inactive
same,outcome,[4],inactive
same,outcome,[6],inactive
same,outcome,[7],inactive
CCOC(=O)c1ccc(NC(=O)CN2CCCCC2)cc1,outcome,[1],inactive
same,outcome,[2],inactive
same,outcome,[3],inactive
same,outcome,[5],inactive
same,outcome,[6],inactive
COc1ccc(CNCC(O)COc2ccc3[nH]c(=O)ccc3c2)cc1OC (stereo not given),outcome,[1],inactive
same,outcome,[2],inactive
same,outcome,[3],inactive
same,outcome,[4],inactive
same,outcome,[6],inactive
same,outcome,[7],inactive
